Compounds without any hit were thinned out: in the full panel of roughly 83,000, 20% have a hit.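 Cells were grown in 96-well plates and exposed to the test compound at a single concentration for 48 hours; results are reported as percent growth, with values below 10 considered active.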 A number with no mark means an inactive call. Activity calls are given as the source filed them.

We go through nine compounds from PubChem BioAssay (NCI).

Among the test systems are NCI-H23 lung; NCI-H226 lung; NCI-H322M lung; NCI-H460 lung; NCI-H522 lung; A549/ATCC NSCLC; 786-0 renal; COLO 205 colon; DU-145 prostate; K-562 leukemia; MALME-3M melanoma; MDA-MB-231 breast; RXF 393 renal; SF-268 CNS; SF-539 CNS; UACC-257 melanoma; M14 melanoma; HCT-15 colon; HOP-62 NSCLC; SF-295 CNS.
Experiment in all cases: NCI-60 one-dose screen, 48 h (100 = growth as untreated, 0 = no growth, -100 = all killed)
Holding throughout (details): 10 µM unless noted

For `COc1cc(/C=C2\CCC/C(=C\c3ccc(OCC4CO4)c(OC)c3)C2=O)ccc1OCC1CO1` (centres undefined), the growth in the assay with NCI-H23 lung is 57.8%; with NCI-H226 lung, 86.2%; in the assay on NCI-H322M lung, 85.1%; in the assay on NCI-H460 lung it was 8.96% (active); in the assay on NCI-H522 lung it was 24.3%; in the assay on A549/ATCC NSCLC, 21.3%. Moreover, the growth in the assay on 786-0 renal was 65.2%; with COLO 205 colon it was 33.8%; with DU-145 prostate, 7.14% (active); in the assay with K-562 leukemia it was -3.49% (active); in the assay on MALME-3M melanoma, 26.2%; in the assay on MDA-MB-231 breast it was 13.1%. The growth in the assay on RXF 393 renal is 4.7% (active); with SF-268 CNS, 1.73% (active); in the assay on SF-539 CNS, 25.2%; in the assay on UACC-257 melanoma, 35.1%; in the assay on M14 melanoma, 2.79% (active); in the assay on HCT-15 colon it was 14.4%.

Regarding `Cc1ccc(NC(=O)Nc2ccc(-c3cccnc3)cc2N2CCC(CO)CC2)cc1`, the growth was 54% in the assay on NCI-H226 lung; 34.3% in the assay on NCI-H322M lung; 24.9% in the assay with HOP-62 NSCLC; 29.1% with NCI-H460 lung; 9.32% (active) in the assay on NCI-H522 lung; 7.01% (active) in the assay on A549/ATCC NSCLC. The growth is -8.69% (active) in the assay with 786-0 renal; 31.5% in the assay with COLO 205 colon; 29.8% in the assay on DU-145 prostate; 9.37% (active) in the assay with K-562 leukemia; 25.5% with MALME-3M melanoma; 9.31% (active) in the assay on MDA-MB-231 breast. Also, the growth was -34.8% (active) in the assay on RXF 393 renal; 36.5% in the assay on SF-268 CNS; 40.1% with SF-295 CNS; 1.34% (active) in the assay on SF-539 CNS; 24.3% with UACC-257 melanoma; 27.1% in the assay on M14 melanoma. Moreover, the growth in the assay with HCT-15 colon was 20.2%.

Regarding `O=C(Oc1ccc[nH]c1=O)c1cccc(Cl)c1`, the growth was 109% in the assay on NCI-H226 lung; 99.9% with NCI-H322M lung; 90.5% in the assay with HOP-62 NSCLC; 100% with NCI-H460 lung; 95.3% in the assay on NCI-H522 lung; 101% in the assay with A549/ATCC NSCLC. Also, the growth with 786-0 renal was 90.7%; with COLO 205 colon it was 84.4%; in the assay with DU-145 prostate, 113%; with K-562 leukemia it was 104%; in the assay on MALME-3M melanoma, 104%; in the assay on MDA-MB-231 breast it was 103%. Besides, the growth in the assay on RXF 393 renal was 163%; with SF-268 CNS it was 101%; in the assay on SF-295 CNS, 108%; in the assay on SF-539 CNS, 88.2%; with UACC-257 melanoma, 113%; with M14 melanoma, 95.8%. In the assay on HCT-15 colon, the growth was 91.2%.

On to `COc1ccc(C2CC(c3ccc(OC)c(OC)c3)=NN2C(=O)c2cc(OC)c(OC)c(OC)c2)c(OC)c1` (centres undefined), for which the growth in the assay on NCI-H226 lung is 76.4%; in the assay on NCI-H322M lung, 94.8%; with HOP-62 NSCLC, 76.1%; with NCI-H460 lung, 78.5%; in the assay on NCI-H522 lung, 33.9%; with A549/ATCC NSCLC, 82.8%. The growth is 66.8% in the assay with 786-0 renal; 63.9% with COLO 205 colon; 101% in the assay with DU-145 prostate; 51.3% with K-562 leukemia; 86.7% in the assay with MALME-3M melanoma; 90.3% with MDA-MB-231 breast. The growth in the assay with RXF 393 renal is 48.6%; in the assay on SF-268 CNS, 82%; in the assay on SF-295 CNS, 31%; in the assay with SF-539 CNS, 64.4%; with UACC-257 melanoma it was 61.7%; in the assay with M14 melanoma, 63.9%. Besides, in the assay with HCT-15 colon, the growth was 67.4%.

Consider `Nc1ccc(C2=NN(c3ccccc3)C(c3ccc(Cl)cc3)C2)cc1` (centres undefined), for which the growth in the assay on NCI-H226 lung was 90.9%; with NCI-H322M lung, 88.2%; in the assay on HOP-62 NSCLC, 87.2%; with NCI-H460 lung, 99.4%; in the assay with NCI-H522 lung, 22.7%; in the assay with A549/ATCC NSCLC, 83.1%. For the same compound, the growth with 786-0 renal was 78.4%; with COLO 205 colon, 101%; in the assay on DU-145 prostate it was 81.7%; in the assay on K-562 leukemia, 17.5%; in the assay on MALME-3M melanoma it was 105%; with MDA-MB-231 breast, 88.5%. For the same compound, the growth with SF-268 CNS is 82.5%; with SF-295 CNS, 86.6%; with SF-539 CNS it was 81.2%; with UACC-257 melanoma, 82.1%; in the assay with M14 melanoma, 72.7%; in the assay on HCT-15 colon, 48.7%.

On to `c1ccc2c(c1)[nH]c1c2cc[n+]2cc3c(cc12)CCCC3`, for which the growth in the assay on NCI-H226 lung is 35.5%; in the assay on NCI-H322M lung, 29.8%; with HOP-62 NSCLC, 18.8%; with NCI-H460 lung it was 15.2%; with A549/ATCC NSCLC, 64%; in the assay on 786-0 renal it was 48.7%. Besides, the growth in the assay with COLO 205 colon was 36.3%; in the assay with DU-145 prostate, 40.9%; in the assay on K-562 leukemia it was 16.9%; with MALME-3M melanoma it was 3.13% (active); in the assay on MDA-MB-231 breast, 31.4%; in the assay with RXF 393 renal, 76.8%. Moreover, the growth is 23% in the assay on SF-268 CNS; 37.6% in the assay with SF-539 CNS; 38.4% in the assay on UACC-257 melanoma; 19.7% in the assay with M14 melanoma; 96.9% in the assay on HCT-15 colon.

As to `C/C(=C\CCc1ccoc1)CC/C=C(\C)CCCN1CCC(CO)CC1`, the growth is 74.9% in the assay with NCI-H226 lung; 74.9% in the assay with NCI-H322M lung; 83% with HOP-62 NSCLC; 53.8% in the assay with NCI-H460 lung; 54.6% in the assay with NCI-H522 lung; 65.9% in the assay with A549/ATCC NSCLC. The growth in the assay on 786-0 renal was 48.5%; in the assay with COLO 205 colon, -21.4% (active); in the assay on DU-145 prostate, 80.8%; with K-562 leukemia, -15.8% (active); in the assay on MALME-3M melanoma, 11%; with MDA-MB-231 breast it was 50%. For the same compound, the growth with SF-268 CNS is 79.2%; in the assay on SF-295 CNS, 47.4%; in the assay with SF-539 CNS, 48.9%; with UACC-257 melanoma, 49%; in the assay with M14 melanoma it was 36.3%; with HCT-15 colon it was 25.5%.

As for `N#CCCCCCn1c2ccccc2c2c3c(c4c5ccccc5[nH]c4c21)C(=O)N(O)C3=O`, the growth in the assay on NCI-H226 lung is 43.3%; with NCI-H322M lung, 19.9%; with NCI-H460 lung, -7.73% (active); in the assay with NCI-H522 lung it was -53.9% (active); in the assay on A549/ATCC NSCLC, 25%; in the assay on COLO 205 colon, 26.7%. Moreover, the growth in the assay on DU-145 prostate is 18.5%; in the assay on K-562 leukemia, 6.27% (active); in the assay on MALME-3M melanoma it was -34.6% (active); in the assay on MDA-MB-231 breast, 16.1%; in the assay on RXF 393 renal it was -30.7% (active); with SF-268 CNS it was 11.3%. Moreover, the growth in the assay on SF-295 CNS is -17.2% (active); in the assay with SF-539 CNS it was -95.4% (active); with UACC-257 melanoma, 20.5%; with M14 melanoma it was 11.9%; in the assay on HCT-15 colon it was 15.9%.

In the case of `CCCCCCCCCCCCCCCCCC1=NC(C)(C)CN1CCO`, the growth is 17.6% with NCI-H226 lung; 59.8% in the assay on NCI-H322M lung; -74.9% (active) in the assay on HOP-62 NSCLC; -51.7% (active) with NCI-H460 lung; -58.2% (active) in the assay with NCI-H522 lung; -28.9% (active) with A549/ATCC NSCLC. For the same compound, the growth in the assay with 786-0 renal was -53.6% (active); in the assay on COLO 205 colon it was -59.9% (active); with DU-145 prostate, 2.01% (active); with K-562 leukemia, -49.5% (active); in the assay with MALME-3M melanoma it was 11.8%; in the assay on MDA-MB-231 breast, -61.7% (active). Moreover, the growth in the assay on RXF 393 renal was -47.3% (active); in the assay on SF-268 CNS, -67.1% (active); in the assay on SF-295 CNS, -2.44% (active); in the assay on SF-539 CNS, -80.6% (active); in the assay on UACC-257 melanoma, -10.6% (active); in the assay on M14 melanoma it was -74.7% (active). For the same compound, in the assay with HCT-15 colon, the growth was -55.4% (active).
